Data on 38 compounds can be found in PubChem BioAssay (NCI).

Structures are written as SMILES. The panel holds about 83,000 compounds, 20% with a hit somewhere; the sample as a whole holds those more often.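 Results are percent growth after 48 hours of single-concentration exposure. 100 means growth as in untreated cells, lower positive values show inhibition; negative values down to -100 show cell death.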 Unmarked numbers belong to inactive results. The source made the active and inactive calls. The calls were made as follows: active = growth percent below 10; inactive = the rest.

In this assay the test system is SR leukemia. The experiment in a line: NCI-60 one-dose screen, 48 h (100 = growth as untreated, 0 = no growth, -100 = all killed). The note with it: 10 µM unless noted.
On to `CCN1C(=O)N(CC)C2SC(N/N=C/c3cccs3)=NC21` (stereo not drawn), for which the growth was 15.1%.
With `O=C1NC(=O)/C(=C/c2ccc(OCc3cc4ccccc4nc3Cl)cc2)S1` the figure was 91%.
In the case of `O=C(NNc1nc2cc(F)c(F)cc2n2cccc12)c1ccncn1` it was 14.6%; in that of `C#C[C@]1(O)CC[C@H]2[C@@H]3CC=C4c5sc(Nc6nc(C)cc(OC)n6)nc5CC[C@]4(C)[C@H]3CC[C@@]21C`, 12.4%; in that of `CCNC(=O)Oc1ccc(/C(=C(/C)c2ccc(Cl)cc2)c2ccc(OCCN3CCCC3)cc2)cc1`, 23.2%.
In the case of `O=C(NNc1nc2cc(F)c(F)cc2n2cccc12)c1cccnn1` it was 11.8%.
Consider `O=C(O)CNS(=O)(=O)c1ccc(Oc2ccc(S(=O)(=O)NCC(=O)O)cc2)cc1`, for which the growth is 96.7%.
With `Cc1cc(NS(=O)(=O)c2ccc(-c3cnc(C4CC4)o3)cc2)ccc1I`, the growth was 32.9%.
In the case of `COc1ccc(C(=O)c2c(N)c(C#N)cn2-c2cccc(OC)c2)cc1` it was 27%.
With `COc1ccc(CCN2C(=O)CSC2=S)cc1OC` the figure was 64.6%; with `Cc1ccc(/C=C/CC(=O)Nc2ccc(C(=O)Nc3ccc(F)cc3N)cc2)cn1`, 46.1%.
With `O=C(NNc1nc2cc(F)cc(F)c2n2cccc12)c1ccncn1` the figure was 4.42% (active).
With `C[C@H]1[C@H](C)CC[C@]2(COC(=O)c3cccnc3)CC[C@]3(C)C(=CC[C@@H]4[C@@]5(C)CCCNC(C)(C)[C@@H]5CC[C@]43C)[C@H]12`, the growth is -8.33% (active).
For the compound `Fc1ccccc1/C=C(/C1=NCCN1)n1cnc2ccccc21`, the growth is 91.7%.
Turning to `COc1ccc(CN2C(=O)/C(=C/c3nc(CO)cs3)SC2=S)cc1`, the growth was 33.8%.
In the case of `O=C(Nc1cc(F)cc2cccnc12)c1cnc(N2CCOCC2)cn1` it was 38.5%; in that of `CC1OC(O[C@@H]2[C@H](O)C(CO)OC(O[C@H]3COC(O[C@H]4CC[C@]5(C)[C@H]6CC[C@]78OC[C@@]9(CCC(C)(C)C[C@H]97)[C@H](O)C[C@@]8(C)[C@]6(C)CC[C@H]5C4(C)C)[C@@H](OC4OC(CO)[C@@H](O)[C@@H](O)[C@@H]4O)[C@@H]3O)[C@H]2OC2OC[C@@H](O)[C@@H](O)[C@@H]2O)[C@@H](O)[C@@H](O)[C@H]1O` (stereo partly drawn), -51.3% (active); in that of `C#C[C@]1(O)CC[C@H]2[C@@H]3CC=C4c5sc(Nc6cccc(Cl)n6)nc5CC[C@]4(C)[C@H]3CC[C@@]21C`, 2.56% (active).
Regarding `Cc1ccc(/C=C/CC(=O)Nc2ccc(C(=O)Nc3ccc(F)cc3N)nc2)cn1`, the growth is 31.4%.
In the case of `O=C1[C@@H]2Cc3c([nH]c4ccccc34)[C@H](c3c(Cl)cccc3Cl)N2C(=O)CN1C1CCN(Cc2ccccc2)CC1` it was 1.57% (active); in that of `C#CCOc1ccc(C(Nc2ccc(OC)cc2)c2nnnn2C2CCCCC2)cc1` (stereo not drawn), 95.6%; in that of `COc1cc(C(=O)c2cc(C(C)=O)c3c4ccccc4ccn23)cc(OC)c1OC`, 16.8%.
With `Cc1[nH]nc2ccc(-c3nc4cnc(N5CCN(C)CC5)cn4c3Nc3ccc(F)cc3Br)cc12` the figure was 4.63% (active); with `O=C(Nc1cccc(Cl)c1)Nc1nc2ccc(-c3cccc4ccccc34)cc2s1`, 90%; with `Cc1cc(C(=O)Nc2ccc(SC#N)cc2)c(C)o1`, 5.44% (active).
In the case of `O=C(NNc1nc2cc(F)c(F)cc2n2cccc12)c1ncccn1` it was 18.7%.
Take `CN1CCN(c2ccc(NC(=O)Nc3ccc4c(ccn4-c4cccc(C(N)=O)n4)c3)cc2C(F)(F)F)CC1`: the growth is 14.6%.
With `O=C(Nc1ccc(Cl)cc1)Nc1nc2ccc([N+](=O)[O-])cc2s1` the figure was -24.3% (active); with `NC(=O)c1c(NC(=O)c2cccc(OC(F)(F)F)c2)sc2c1CCC(=O)C2`, 30%; with `O=C(/C=C1\C=CN(CCCCO)c2ccccc21)n1ccc2ccccc21`, 123%.
In the case of `O=C1c2c(c3c4cccnc4[nH]c3c3ccc4ccccc4c23)C(=O)N1CCN1CCNCC1` it was -6.6% (active); in that of `O=C(Nc1ccccc1)Nc1nc2ccc([N+](=O)[O-])cc2s1`, 2.29% (active).
Turning to `Cc1cc(Cl)cc(NS(=O)(=O)c2ccc(-c3cnc(C4CC4)o3)cc2)c1`, the growth was 27.1%.
With `CCOC(=O)C1=C(C)Nc2nc3ccccc3n2C1c1cccc(Br)c1` (stereo not drawn), the growth is 25.4%.
With `CCOC(=O)c1nn(-c2ccc(C)cc2)c(=O)c2c(N)c(C#N)c(-c3ccc(OC)cc3)cc12` the figure was 127%; with `Cc1ccc(NC(=O)c2cccc(CN3CCN(C)CC3)c2)cc1Oc1ccc(-c2[nH]nc3ncnc(N)c23)cc1`, 6.56% (active).
With `O=C1c2c(c3c4cc(Br)ccc4[nH]c3c3ccc4ccccc4c23)C(=O)N1CCN1CCCCC1` the figure was -21.6% (active).
In the case of `CC(C)(C)OC(=O)N1CCN(S(=O)(=O)/N=C2\NC(=O)NC2=C(Cl)Cl)CC1` it was 23.6%.
